Drawing on PubChem BioAssay AID926 (National Center for Advancing Translational Sciences (NCATS), 2007), this text covers activation and Potency for 44 compounds.

Test [1] is described as follows: qHTS Assay for Agonists of the Thyroid Stimulating Hormone Receptor. The following applies: HEK293-CNG-TSHR cells, membrane potential dye, cAMP; measured here: parental cells max response. The essentials:
(§1)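 HEK 293 cells stably expressing TSHR and a cAMP-gated CNG channel; parental CNG-only cells as counterscreen. Cells preloaded 60 min with membrane potential dye plus 100 uM RO 20-1724, then compound 30 min; fluorescence read at 590 nm.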
Background: In qHTS, concentration-response curves come from the screen itself.

Test [2] concerns the target Thyrotropin receptor (Homo sapiens) (UniProt P16473). Described as above. The following applies: HEK293-CNG-TSHR cells (CNG channel as cAMP sensor), membrane potential dye, cAMP; series mostly up to 57.1 µM. The essentials:
as §1

Where “and” joins values, the source holds several entries; their conditions need not be identical. Equal values may be shown once. The campaign covered roughly 73,000 compounds. About 350 (0.48%) were called active. Another 17% or so got no clear call; they are omitted. Calls follow the shape of the dose curve; as a rule, active = well fitted activation curve with a large enough effect in the main read-out, with a control signal flat (not every such curve was filed as active); inconclusive = small, poorly fitted or top-dose-only effect, or a change in a side signal; inactive = no such curve, though single readings can be large or run the other way; reference of the percent scale not stated here. The sample as a whole holds a higher share of actives than the screen did.
Potency is read from the fitted curve at half-maximal effect.

Thyrotropin receptor (Homo sapiens), sequence (P16473 whole entry, looked up): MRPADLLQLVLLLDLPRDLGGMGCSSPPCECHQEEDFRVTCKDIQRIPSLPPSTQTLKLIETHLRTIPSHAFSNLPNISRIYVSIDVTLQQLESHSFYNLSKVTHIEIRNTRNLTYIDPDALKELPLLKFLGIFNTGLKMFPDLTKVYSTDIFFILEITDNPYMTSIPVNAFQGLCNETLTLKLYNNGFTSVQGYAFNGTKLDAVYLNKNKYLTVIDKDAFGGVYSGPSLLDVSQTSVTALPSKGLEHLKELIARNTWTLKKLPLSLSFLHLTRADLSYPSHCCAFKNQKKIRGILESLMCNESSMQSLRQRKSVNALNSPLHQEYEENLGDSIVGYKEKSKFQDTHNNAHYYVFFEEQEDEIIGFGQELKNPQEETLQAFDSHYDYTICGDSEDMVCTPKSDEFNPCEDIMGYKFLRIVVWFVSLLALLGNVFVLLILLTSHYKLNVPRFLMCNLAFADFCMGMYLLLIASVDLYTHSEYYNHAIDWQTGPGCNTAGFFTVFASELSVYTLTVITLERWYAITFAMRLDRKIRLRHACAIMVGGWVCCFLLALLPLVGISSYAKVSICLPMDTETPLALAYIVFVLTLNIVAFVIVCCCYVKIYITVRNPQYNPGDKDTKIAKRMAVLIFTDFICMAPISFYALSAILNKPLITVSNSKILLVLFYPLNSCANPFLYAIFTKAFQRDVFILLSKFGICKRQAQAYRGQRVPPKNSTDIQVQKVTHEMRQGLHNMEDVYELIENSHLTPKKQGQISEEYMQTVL

On to `COc1ccc(-c2nc(-c3ccccc3)no2)c(OC)c1`, for which the activation in test [1] was determined as 7.25%. The Potency result in test [2] is “inactive”.
In the same order, the values of `O=C(c1ccccc1)c1ccc2nc(N3CCCCC3)c3nncn3c2c1` are 3.47% and “inactive”.
In the same order, the values of `CCn1c(COc2ccc(OC)cc2)nnc1SCC(=O)Nc1cc(OC)ccc1OC` are 24.1% and “inactive”.
The like results for `O=C(CC1(O)C(=O)N(CN2CCOCC2)c2ccccc21)c1ccccc1` (stereo not drawn) were, in that order, 1.28% and “inactive”.
For the compound `Cc1ccc(S(=O)(=O)N2CCCC2C(=O)NCc2ccco2)cc1` (stereo not drawn), in test [1], the activation was -0.0422%. Further, the Potency in test [2] was 12.6 µM (active).
On to `Cc1ccc(NC(=O)N2CCC(C(=O)NCc3ccc(F)cc3)CC2)cc1`, for which the activation in test [1] was determined as -2.62%. Also, in test [2], the Potency result is “inactive”.
In the same order, the values of `CC1CN(c2cc(=O)n(Cc3ccc(F)cc3)c(=O)[nH]2)CC(C)O1` (stereo not drawn) are 3.44% and “inactive”.
Regarding `COc1ccc(OC)c(NC(=O)CSc2nc(N)c(-c3ccccc3)c(=O)[nH]2)c1`, the activation in test [1] is 9.04%. Further, the Potency in test [2] is 25.1 µM (active).
The like results for `c1ccc2c(Nc3ccncc3)nc(-c3ccc4c(c3)OCO4)nc2c1` were, in that order, -4.18% and “inactive”.
Turning to `COC(=O)[C@@H]1CC[C@H](C)[C@@H](c2ccc(C)cc2)N1C(=O)c1ccc(/C=N\O[C@@H](C)c2cn([C@H](CO)Cc3ccccc3)nn2)cc1`, the activation in test [1] was 9.66% and 5.24%; in test [2] it was 0.181% [at 11.4 µM] (inactive) and 4.03% [at 11.4 µM] (inactive).
As for `CC(C)N(C(=O)Cn1c(SCC(=O)N2CCN(c3ccccc3)CC2)nc2ccccc21)C(C)C`, in test [1], the activation was 11.2%. In addition, the Potency entry in test [2] is “inactive”.
Consider `C=C(C)COc1ccc(-c2n[nH]c(C)c2-c2ccccc2)c(O)c1`, for which the activation in test [1] was 17.3%. In addition, the Potency entry in test [2] is “inactive”.
The like results for `O=C(COc1ccccc1)NCc1ccc2c(c1)OCO2` were, in that order, 27.1% and “inactive”.
The like results for `O=C1C(c2[nH]c3ccccc3c2O)=Nc2ccccc21` were, in that order, -17.9% and “inactive”.
In the same order, the values of `Nc1nonc1C(=O)NCCc1ccccc1` are -2.18% and “inactive”.
`COC(=O)[C@@]1(Cc2ccc(F)cc2)[C@@H]2[C@@H](CC(=O)[C@H]2CC(=O)C(=O)N2CCCC2)CN1C(=O)c1ccccc1`: the activation in test [1] worked out at 18.8%. Further, the Potency result in test [2] is “inactive”.
The like results for `O=C(CC1Nc2ccccc2NC1=O)Nc1ccccc1` (stereo not drawn) were, in that order, -1.43% and “inactive”.
In the same order, the values of `CCOC(=O)c1cnc(-n2nc(C)cc2C)nc1Nc1cccc(C(C)=O)c1` are 16.9% and “inactive”.
The like results for `CCOc1ccccc1C1NC(=O)NC(C)=C1C(=O)OCc1ccco1` (stereo not drawn) were, in that order, 0.325% and “inactive”.
For `CO[C@H]1COC(=O)[C@@H](OCc2ccccc2)/C=C\[C@H](C)[C@@H](OC)COC(=O)[C@H](OCc2ccccc2)/C=C\[C@@H]1C`, the activation in test [1] was -2.98%; in test [2], -1.59% [at 11.4 µM] (inactive).
Turning to `CC1(C)S[C@@H]2[C@@H](NC(=O)[C@@H](N)c3ccccc3)C(=O)N2[C@H]1C(=O)O`, the activation in test [1] amounted to -1.13%. In addition, the Potency entry in test [2] is “inactive”.
In the same order, the values of `CNC(=O)c1c(NC(=O)c2ccc(S(=O)(=O)N3CCOCC3)cc2)sc2c1CCC2` are 0.0362% and “inactive”.
Take `O=C(O)c1nccnc1C(=O)Nc1ccc(Br)cn1`: the activation in test [1] is 3.73%. For the same compound, in test [2], the Potency result was “inactive”.
As for `COc1ccc(/C=C/NC(=O)c2ccc(OC)cc2)cc1`, the values for the activation in test [1] and in test [2] were -3.02% and -7.55% [at 11.4 µM] (inactive), respectively.
The like results for `Cn1c(=O)n2n(c1=O)[C@H]1[C@H](O)[C@H]3O[C@H]3C(=O)[C@H]1CC2` were, in that order, 0.42% and -7.07% [at 11.4 µM] (inactive).
Consider `C[C@@H](c1ccccc1)N1C(=O)[C@H]2[C@H]3[C@H](O)[C@H](O)C/C(=N/OC[C@@H](O)COCc4ccco4)[C@@H]3CC[C@@H]2C1=O`, for which the activation is 5.7% in test [1] and -3.6% [at 11.4 µM] (inactive) in test [2].
With `CCCS(=O)(=O)N1CCCC(C(=O)NCc2ccco2)C1` (stereo not drawn), in test [1], the activation is 10.5%. Besides, the Potency result in test [2] was “inactive”.
In the same order, the values of `CC(=O)OCC(=O)[C@@]1(O)CC[C@@H]2[C@H]3CCC4=CC(=O)C=C[C@]4(C)[C@]3(F)[C@@H](O)C[C@@]21C` are -1.34% and “inactive”.
The like results for `CCCC(Cl)CCCC(Cl)CCC(Cl)CCC(Cl)CCC(Cl)CCCC(Cl)CCC` (stereo not drawn) were, in that order, 3.46% and “inactive”.
In the same order, the values of `Cc1cccc(C(=O)O)c1[N+](=O)[O-]` are 15% and “inactive”.
On to `CC(=O)OCC1OC(C#CCCCc2ccccc2)C=CC1OC(C)=O` (stereo not drawn), for which the results for the activation in test [1] and in test [2] were -0.905% and 0.607% [at 11.4 µM] (inactive), respectively.
In the case of `CCc1cc(=O)oc2cc(C)cc(OC(C)C(=O)O)c12` (stereo not drawn), the activation in test [1] came to 10.3%. In test [2], the Potency result is “inactive”.
Regarding `C[C@H]1CC[C@H](C(=O)O)N[C@@H]1c1ccc(C#Cc2ccccc2)cc1`, the activation in test [1] is 0.689%; in test [2], 0.128% [at 11.4 µM] (inactive).
As for `O=C(OCC(COC(=O)c1ccccc1)(COC(=O)c1ccccc1)COC(=O)c1ccccc1)c1ccccc1`, the activation in test [1] is 20%. Besides, in test [2], the Potency result was “inactive”.
Take `CCOC(=O)CSc1nnc(-c2ccncc2)o1`: in test [1], the activation was -3.39%. Moreover, the Potency entry in test [2] is “inactive”.
On to `CO[C@H]1COC(=O)[C@H](Cc2ccccc2)NC(=O)C/C=C\[C@@H](C)[C@H](OC)COC(=O)C/C=C\[C@@H]1C`, for which the activation in test [1] is 25.1%; in test [2], 10.2% [at 11.4 µM] (inactive).
`CN1CCc2nc(-c3ccccc3)c(-c3ccccc3)cc2C1`: the activation was 0.173% in test [1] and 2% [at 11.4 µM] (inactive) in test [2].
With `C=CCOC(=O)COCCC(C)C`, the activation in test [1] was 1.07%. Moreover, in test [2], the Potency result was “inactive”.
For `COC(=O)[C@@]1(Cc2ccc(F)cc2)[C@H]2c3cc(C(=O)N(C)C)n(CCc4c[nH]c5ccc(OC)cc45)c3C[C@H]2CN1C(=O)c1ccccc1`, the activation in test [1] was 3.36%. Also, the Potency result in test [2] is “inactive”.
Regarding `COC(=O)C1(Cc2ccccc2)C=C2C(=C(C)C(=O)C2C)CN1` (stereo not drawn), the activation in test [1] was 7.11%. Also, the Potency result in test [2] is “inactive”.
The like results for `Cn1nc(-c2ccc(N3CCOCC3)c(NC(=O)c3ccccc3)c2)c2ccccc2c1=O` were, in that order, 29.3% and 25.1 µM (active).
In the same order, the values of `COc1ccc(C2SCCN2S(=O)(=O)c2ccccc2)cc1OC` (stereo not drawn) are 15.1% and 31.6 µM (active).
The like results for `Cc1cc2nc3c(=O)[nH]c(=O)nc-3n(C[C@H](O)[C@H](O)[C@H](O)CO)c2cc1C` were, in that order, 35.7% and “inactive”.
`COc1ncc2nc(-c3ccc(Cl)cc3)c(=O)n(C)c2n1`: the activation in test [1] was 6.5%. Also, the Potency result in test [2] was “inactive”.
